Results published in the supplement of paper PMC7156485.

test system: HCC1569; assay: H1.0 immunofluorescence intensity relative to DMSO (% of DMSO); higher = stronger H1.0 induction, active = 140 or more; details: concentration: 10 µM; 24 h
Outline: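 Compounds were applied at 10 µM for 24 h at 37 °C, in triplicate, to HCC1569 and TDF cells. The cells were then fixed and stained for H1.0, and nuclei were counterstained with DAPI. Nuclear H1.0 intensity or cell number is reported relative to the plate control as a percent, taking the median of replicates. Smoothing for positional effects was applied to HCC1569 values only.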
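Note: TDF is a line of transformed human dermal fibroblasts of mesenchymal origin.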

H1.0 immunofluorescence intensity, inactive:
CC(C)c1ccc2c(c1)c(SC(C)(C)C)c(CC(C)(C)C(=O)[O-])n2Cc1ccc(Cl)cc1.[Na+] 91.2
CCCCCC=CCC=CCC=CCC=CCCCC(=O)OC(CO)COC(=O)CCCCCCCCCCCCCCCCC (stereo not given) [1-Stearoyl-2-arachidonoyl-glycerol] 98
CC(=O)NC(C(=O)O)C(C)(C)SN=O (stereo not given) [S-Nitroso-N-acetylpenicillamine] 96.7
O=C(Nc1cc(C(F)(F)F)cc(C(F)(F)F)c1)c1cc(Cl)ccc1O 122
O=C1CC(c2ccc(O)c(O)c2)Oc2c1ccc(OC1OC(CO)C(O)C(O)C1O)c2O (stereo not given) [Flavanomarein] 99.9
COc1cc(SC)ccc1C(=O)N1CCC(Cc2ccccc2)CC1 [p38 MAP Kinase Inhibitor VI, JX401] 117
CC1CCC2(C(=O)O)CCC3(C)C(=CCC4C5(C)CCC(O)C(C)(C)C5CCC43C)C2C1C (stereo not given) [Ursolic acid] 93.7
CN1CCN(C2=Nc3ccccc3Sc3ccc(Cl)cc32)CC1 [Clothiapine] 110
COc1cc2c3cc1Oc1cc(ccc1O)CC1c4c(cc(OC)c(O)c4Oc4ccc(cc4)CC3N(C)CC2)CC[N+]1(C)C (single isomer, unassigned; (+)) [(+)-Tubocurarine chloride] 89.2
CCCCCC(O)C=CC1=C(CC=CCCCC(=O)O)C(=O)CC1 (stereo not given) [Prostaglandin B2] 97.4
